# KDM5B inhibitor: Primary screen for KDM5B Histone Demethylases FDH-coupled qHTS; Potency, µM (top dose mostly 57.7 µM), actives largely listed as inhibitors; 220,000 tested, 2.6% active; Lysine-specific demethylase 5B (Homo sapiens), Q9UGL1; KDM5B demethylase, FDH-coupled NADH fluorescence (FDH is formaldehyde dehydrogenase); AID 1347165, 2019; active = well fitted inhibition curve with a large enough effect; also: 0% is about no effect; nearly all actives have a fitted effect of over 70% in size
#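 Compound dilutions met 200 nM (final) KDM5BΔAP for 10 min at room temperature before substrate addition. The substrate mix held 12.5 µM H3K4me3 with cofactors 25 µM α-ketoglutarate and 50 µM Fe²⁺. NADH signal gain over 30 min defined activity.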
# Starred values were filed as active, the others as inactive; i = inactive. Shown is part of a subset that was picked to be rich in hits. Potency is read from the fitted curve at half-maximal effect.
SMILES,KDM5B inhibitor
OCC1CN(c2ncccn2)CC12CCN(Cc1ccco1)CC2 (configuration not stated),28µM*
Nc1nc(Cl)nc(Nc2ccc(F)cc2)c1[N+](=O)[O-],i
O=C(c1cnccn1)N1CCC([C@@H]2CNC[C@H]2CO)CC1,14µM*
COCCn1c(Cc2c(Cl)cccc2Cl)n[nH]c1=S,i
COc1ccc2c(c1)CCc1c-2n[nH]c1C(=O)N1CCc2c(nc3cc(-c4ccccc4)[nH]n3c2=O)C1,16µM*
O=C(CCc1ccsc1)N1CCC2(CCCN(Cc3cccnc3)C2=O)C1 (configuration not stated),i
O=C(COc1ccccc1)N[C@H]1[C@H](O)[C@H](O)C[C@@H]1c1ccc(N2CCOCC2)nc1,32µM*
N#Cc1cccc(S(=O)(=O)Nc2c(NC3CCCC3)c3ccccc3oc2=O)c1,i
COCCCNC(=O)C(C)(C)Oc1nn(Cc2cccnc2)c2ccc(COC)cc12,i
CC1(COc2ccccc2)COc2ccc(C(=O)NCc3cnccn3)cc2N1 (configuration not stated),i
CN(C)CCNC(=O)CCC[C@@H]1[C@H]2CCCN3CCC[C@@H](CN1C)[C@@H]23,i
Cc1ccc(-n2nc(C)c([C@H]3C=C[C@@H](O)C3)c2C)cc1Cl,i
O=C(Nc1ccc2oc(-c3ccccc3)nc2c1)C1CCN(c2cnn(Cc3ccccc3)c(=O)c2)C1 (configuration not stated),18µM*
CCOc1ccc(-c2cc3c(=O)n(CCNC(=O)c4ccc(C)c(C)c4)ccn3n2)cc1,18µM*
Cc1ccc(Sc2c(C)nn(C(=O)C3CCCN3S(=O)(=O)c3ccccc3)c2C)cc1 (configuration not stated),i
COc1ccc(NC(=O)c2ccc3c(c2)NC(C)(COc2ccccc2)CO3)cc1OC (configuration not stated),32µM*
COCCOCC(=O)N1CCC(N2CC3CC(C2)[C@H]2CCCC(=O)N2C3)CC1 (some centres not stated),i
Cn1cc(-c2cc(=O)c3ccnc(NC4CCOCC4)c3o2)cn1,i
O=C(O)c1nccnc1C(=O)Nc1ccc(Cl)cc1Cl,i
O=C(NC1CCOC2(CCOCC2)C1)c1ccc(-c2cnco2)cc1 (configuration not stated),i
COc1ccc(CNC(=O)CSc2ccccc2C(=O)OCC(=O)C(C)(C)C)cc1,i
CC(Sc1n[nH]c(-c2cccs2)n1)C(=O)Nc1ccc(F)cc1F (configuration not stated),i
CC(C)c1ccc(NC(=O)N2CCN(C)C3(CCC(=O)N(C)CC3)C2)cc1 (configuration not stated),i
COc1ccc(-c2nccc3c(=O)cc(N4CCN(C)CC4)oc23)cc1OC,i
CC1(c2ccccc2)N(Cc2ccccc2)C(=O)OC12CCN(Cc1cccc(O)c1)CC2 (configuration not stated),i
SMILES,KDM5B inhibitor
CN1CCOc2c(C(=O)NCCc3cnc[nH]3)cc(-c3cccc4[nH]ccc34)cc21,32µM*
CC(NC(=O)COc1ccccc1)C(=O)N1CCN(c2ccc(F)cc2)CC1 (configuration not stated),i
CCc1nc2c(=O)n(CC(=O)N3CCN(c4ccc(Cl)cc4)CC3)nc(C)c2s1,i
CCOCCSc1nnc(-c2nn(Cc3ccccc3)c(=O)c3ccccc23)o1,i
Brc1cccc(-c2noc(-c3ccco3)n2)c1,i
O=C(CCc1cc2n(n1)CCCNC2)Nc1ccc2c(c1)OCCO2,i
CCOCC1(C)COc2ccc(C(=O)N(C)Cc3ccccc3)cc2N1 (configuration not stated),i
COc1cc(CN2CCCC2c2cc(C(C)C)on2)cc(OC)c1OC (configuration not stated),i
COc1ccc(CN2C(=O)O[C@@H]3CN(C4CCCCC4)C[C@@H]32)cc1OC,i
Cc1ccccc1C(=O)N1CCc2c(nc3cc[nH]n3c2=O)C1,28µM*
CN(Cc1ccccc1)C(=O)C1=NO[C@@H]2CN(Cc3ccc(F)cc3)C[C@H]12,i
COC(=O)c1cc2ccccc2cc1OC(=O)Cc1cc(C(C)=O)ccc1OC,i
c1ccc(-c2nnc3ccc(-c4ccoc4)nn23)nc1,32µM*
O=C(NC1CCCc2ccccc21)c1csc2c1CCCC2 (configuration not stated),i
COC(=O)[C@@H]1Cc2nc[nH]c2CN1C(=O)c1ccccc1,i
CCc1ccc(OCC(O)Cn2c(NCCc3ccccc3)nc3c2c(=O)[nH]c(=O)n3C)cc1 (configuration not stated),i
COc1cc(OC)cc(C(=O)N2CCC[C@H]2c2nc(-c3ccc(OC)c(OC)c3)no2)c1,i
O=C(CCCn1cncn1)NC1CC(c2cc(=O)[nH]c(C3CC3)n2)C1 (configuration not stated),i
O=C(Cc1ccccc1Cl)N1CCC(c2nc3c(nnn3Cc3ccccc3)c(=O)[nH]2)CC1,i
O=C(NC[C@@H]1CCCN1)C1CCN(c2nc(-c3ccccc3)nc3c2CCC3)CC1,i
Cc1cc2ccccc2n1CCNC(=O)c1cccc([N+](=O)[O-])c1,i
Cc1occc1-c1nnc(SCc2cc(-c3cccs3)on2)o1,i
Cc1ccc(Cn2cc(-c3ccncc3)cc2C(=O)NCC2CC2)cc1,35µM*
Cc1cn2nnc(C(=O)NCCc3ccccc3)c2c(=O)[nH]1,i
Cc1nc2ncccn2c1C(=O)N1CCC(=O)N(CC2CC2)C(C(C)C)C1 (configuration not stated),28µM*
SMILES,KDM5B inhibitor
Cc1nc(NC(=O)C2CC(=O)N(c3n[nH]c4cccc(F)c34)C2)sc1C (configuration not stated),i
NC(=O)c1c(NC(=O)CSc2ccccn2)sc2c1CCCC2,i
O=C(c1ccc(F)c(Cl)c1)N1CCC(n2cc(-c3nc(-c4ccccc4)no3)nn2)CC1,i
CN1CCN(c2cc(=O)c3ccnc(-c4ccccc4F)c3o2)CC1,35µM*
Cc1ccc(OCC(=O)Nc2ccc(S(=O)(=O)Nc3nccs3)cc2)cc1,i
CC(=O)c1ccc(NS(=O)(=O)c2ccc3[nH]c4c(c3c2)CCCCCC4)cc1,i
O=S(=O)(c1ccccc1)c1nnn2c1nc(N1CCOCC1)c1ccccc12,i
CN(C)CC(C)(C)CNc1nc(-c2cccnc2)nc2ccccc12,i
O=C(C1CC(=O)N(c2n[nH]c3ccccc23)C1)N1CCN(c2ccc(Cl)cc2)CC1 (configuration not stated),i
Cc1ccc(-c2nc(-c3nnn4c3COC(c3ccc(Cl)cc3)C4)no2)cc1 (configuration not stated),i
O=C(O)CCC(=O)c1cccc(Br)c1,i
CSCc1ccc(C(=O)Nc2ccc(F)cc2Cl)o1,i
COc1ccc(CCC(=O)N(C)C2CCc3nnc(C)n3CC2)cc1OC (configuration not stated),i
CCCCN(Cc1ccccc1)c1ccc(NS(=O)(=O)c2ccc(C(C)=O)cc2)cc1C(=O)O,i
Cc1cc(C)c(C(O)C(C)Sc2ccc(Cl)cc2)cc1C (configuration not stated),i
N#Cc1ccc(OCCOC(=O)c2cccc(Cl)c2)cc1,i
CCOc1ccc(OCC)c(NC(=O)c2nnn(CC(=O)Nc3c(C)cc(C)cc3C)c2N)c1,i
COC(=O)[C@@H]1Cc2c([nH]c3ccccc23)[C@H]2C[C@H](NC[C@H]3CCCO3)C[C@@H](c3ccccc3F)N21,28µM*
O=C1NC2(CCCN([S+](=O)([O-])c3ccsc3)C2)COc2ccccc21 (configuration not stated),32µM*
Cc1ccc(-c2cc(N3CCCN(C(=O)CCc4ccccc4)CC3)n[nH]2)cc1C,16µM*
COc1ccc(C(=O)N2CCc3c([nH]c4ccccc34)C2C(F)(F)F)cc1 (configuration not stated),i
CNC(=O)NCc1cccc(OC)c1,i
CNc1nccnc1-c1cccc(CN2CCOCC2)c1,i

# High-throughput results (PubChem BioAssay)
